# Data published in PubChem BioAssay (Tox21).
# Unmarked numbers belong to inactive results. Inconclusive results are not listed. Where a call stands in place of a potency, no number is given. Calls of active or inactive are those of the source. Unless noted, calls follow the shape of the dose curve; as a rule, active = well fitted curve in the direction sought with a large enough effect in the repeat runs; inconclusive = weak or mixed curves; inactive = no such curve, though single readings can be large; an effect the other way counts as inactive or inconclusive.
# Assays:
# [1] = qHTS assay to identify small molecule antagonists of the estrogen receptor alpha (ER-alpha) signaling pathway using the BG1 cell line in the presence of 0.1 nM 17-beta-estradiol - cell viability counter screen (AID 1259241); also: nearly all actives have a fitted effect of over 40% in size
# Procedure, shortened: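 CellTiter-Fluor read (30 min, 37C) on ER-alpha/ERE-luc VM7Luc4E2 cells; 22 hr compound treatment; agonist 0.1 nM E2 final; same-well multiplex.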
# [2] = qHTS assay to identify small molecule antagonists of the androgen receptor (AR) signaling pathway using the MDA cell line in the presence of 0.5 nM R1881 - cell viability counter screen (AID 1259242); also: nearly all actives have a fitted effect of over 45% in size; also: potency is read from the fitted curve at half-maximal effect
# Procedure, shortened: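 Counter screen for cytotoxicity run in the same wells as the AR antagonist reporter screen: MDA-kb2 cells were treated 16 hr with test compounds and 0.5 nM R1881, then live-cell protease activity was measured by fluorescence.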
# [3] = target: Androgen receptor (Homo sapiens) (UniProt P10275); assay: qHTS assay to identify small molecule antagonists of the androgen receptor (AR) signaling pathway using the MDA cell line in the presence of 0.5 nM R1881 (AID 1259243); also: nearly all actives have a fitted effect of over 50% in size; also: potency is read from the fitted curve at half-maximal effect
# Procedure, shortened: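 Luciferase luminescence is the read-out: compounds are tested for suppressing 0.5 nM R1881-driven MMTV reporter activity in MDA-kb2 cells after 16 hr at 37C.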
# [4] = target: Estrogen receptor (Homo sapiens) (UniProt P03372); assay: qHTS assay to identify small molecule antagonists of the estrogen receptor alpha (ER-alpha) signaling pathway using the BG1 cell line in the presence of 0.1 nM 17-beta-estradiol (AID 1259244); also: nearly all actives have a fitted effect of over 50% in size
# Procedure, shortened: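 Cells: VM7Luc4E2, endogenous ER-alpha, 4x ERE-luc stable. Pre-culture 5 d, phenol red-free, charcoal-stripped FBS. Plated 24 h, compound + E2 0.1 nM final, 22 h 37C/5% CO2. Readout ONE-Glo luminescence.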
# [5] = qHTS assay to identify small molecule phospholipidosis (PLD) inducers (AID 1259344; active = well fitted curve in the direction sought with a large enough effect; an effect the other way counts as inactive or inconclusive)
# Procedure, shortened: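 Fluorescent phospholipid staining (LipidTOX Red) measured by automated microscopy in fixed HepG2 cells after 24 h treatment; nuclei counterstained with Hoechst 33342; amiodarone as reference inducer.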
# [6] = qHTS assay to identify small molecule HDAC inhibitors - cell viability counter screen (AID 1259365); also: series mostly up to about 92 µM; nearly all actives have a fitted effect of over 50% in size
# Procedure, shortened: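 To flag cytotoxic hits, 1,500 wild-type HCT-116 cells per well, plated the day before, receive test compounds for 2hr at 37 C before CellTiter-Glo reagent and a luminescence read.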
# [7] = qHTS assay to identify small molecule agonists of the sonic hedgehog signaling (Shh) pathway - cell viability counter screen (AID 1259366); also: nearly all actives have a fitted effect of over 50% in size
# Procedure, shortened: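 Fluorescence from CellTiter-Fluor reports live cells in this counter screen. NIH/3T3-derived Gli1-Luc reporter cells receive test compounds for 24hr at 37C; reagent goes in at 23hr.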
# [8] = qHTS assay to identify small molecule agonists of the sonic hedgehog signaling (Shh) pathway (AID 1259368; calls by dose curve;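 also: NIH/3T3-derived 3T3Gli1-Luc cells carrying a stable Gli1-driven firefly luciferase reporter; series mostly up to about 92 µM; nearly all actives have a fitted effect of over 15% in size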)
# Procedure, shortened: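 3T3Gli1-Luc (NIH/3T3 clone, stable Gli1-Luc); 4 hr pre-incubation, then cpd in DMSO 24 hr, 37 C/5% CO2; luciferase reagent 30 min RT; luminescence.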
# [9] = qHTS assay to identify small molecule antagonists of the sonic hedgehog signaling (Shh) pathway (AID 1259369; calls by dose curve; also: nearly all actives have a fitted effect of over 45% in size; also: potency is read from the fitted curve at half-maximal effect)
# Procedure, shortened: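 3T3Gli1-Luc, conditioned-medium-stimulated, 24hr cpd, 37C/5% CO2; Gli1-driven firefly Luc luminescence after 30min RT with luciferase reagent. Cells plated 4hr before cpd.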
# [10] = target: Estrogen receptor beta (Homo sapiens) (UniProt Q92731); assay: qHTS assay to identify small molecule agonists of the estrogen receptor beta (ER-beta) signaling pathway (AID 1259377; active = well fitted activation curve with a large enough effect in the signal ratio in the repeat runs, not every such curve was filed as active; the % refers to the signal ratio)
# Procedure, shortened: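 Screening used GripTite ER-beta-UAS-bla cells held in 2% charcoal-stripped FBS medium. After overnight (16 hr) compound incubation at 37C, beta-lactamase activity was detected with a FRET substrate by fluorescence.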
# [11] = target: Estrogen receptor beta (Homo sapiens) (UniProt Q92731); assay: qHTS assay to identify small molecule antagonists of the estrogen receptor beta (ER-beta) signaling pathway (AID 1259378; active = well fitted inhibition curve with a large enough effect in the signal ratio in the repeat runs, not every such curve was filed as active; the % refers to the signal ratio)
# Procedure, shortened: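 Antagonist mode: compounds added to beta-lactamase reporter HEK293T ER-beta-UAS cells stimulated with E2 (1nM final), 16 hr at 37C. LiveBLAzer B/G FRET substrate, 2 hours room temperature, fluorescence read-out.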
# [12] = qHTS assay to identify small molecule agonists of the androgen receptor (AR) signaling pathway in the presence of an antagonist - cell viability counter screen (AID 1259379); also: nearly all actives have a fitted effect of over 25% in size; also: potency is read from the fitted curve at half-maximal effect
# Procedure, shortened: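 Cells: MDA-kb2 (MMTV-luc, AR and GR elements), 3,000/well, 5 hr settle. Added: nilutamide 3.0uM final, then compounds (15 conc.). Incubation: 16 hr, 37C, no CO2. Read-out: CellTiter-Fluor, 1 hr, fluorescence.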
# [13] = qHTS assay to identify small molecule agonists of the estrogen receptor beta (ER-beta) signaling pathway - cell viability counter screen (AID 1259380); also: nearly all actives have a fitted effect of over 30% in size
# Procedure, shortened: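 HEK293T ER-beta-UAS-bla; 2% CS-FBS; 6 hr pre-plate, 16 hr cpd at 37C/5% CO2; LiveBLAzer read first, then CellTiter-Glo 30 min RT, luminescence.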
# [14] = target: Androgen receptor (Homo sapiens) (UniProt P10275); assay: qHTS assay to identify small molecule agonists of the androgen receptor (AR) signaling pathway in the presence of an antagonist (AID 1259381; calls by dose curve; also: nearly all actives have a fitted effect of over 15% in size)
# Procedure, shortened: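 MDA-kb2 cells, 3,000/well, rested 5hr at 37C/0% CO2 → nilutamide 3.0uM final or buffer → compounds, 15 conc. → 16hr at 37C → ONE-Glo, 30min RT → luminescence.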
# [15] = qHTS assay to identify small molecule antagonists of the estrogen receptor beta (ER-beta) signaling pathway - cell viability counter screen (AID 1259382);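 also: HEK293T cells carrying ER-beta-UAS-bla reporter stimulated with estradiol; series mostly up to about 92 µM; nearly all actives have a fitted effect of over 55% in size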
# Procedure, shortened: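 Cells: ER-beta-UAS-bla HEK293T, 2,000/well, 2% CS-FBS, 6 hr settle. Cpd + E2 (1nM final), 16 hr, 37C/5% CO2. Bla FRET substrate 2 hr RT, then CellTiter-Glo 30 min RT, luminescence.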
# [16] = target: Estrogen receptor (Homo sapiens) (UniProt P03372); assay: qHTS assay to identify small molecule agonists of the estrogen receptor alpha (ER-alpha) signaling pathway in the presence of an antagonist (AID 1259383; calls by dose curve; also: top concentration of the series differs between compounds; nearly all actives have a fitted effect of over 15% in size)
# Procedure, shortened: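 VM7Luc4E2, endog. ER-alpha + 4×ERE-luc; charcoal-stripped FBS, phenol red-free, 5 d; 24hr plating; +10.0nM ICI-182,780 (final); cpds 15 conc, 22hr, 37C/5% CO2; ONE-Glo luminescence.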
# [17] = qHTS assay to identify small molecule agonists or antagonists of the thyroid stimulating hormone receptor (TSHR) signaling pathway - wild type cell line counter screen (AID 1259384; calls by dose curve)
# Procedure, shortened: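 Counter screen in untransfected Hek293: compounds (15-point titration, triplicate) plus phosphodiesterase inhibitor Ro20-1724 added after 18 h plating; 30 min RT. Intracellular cAMP via competitive d2/cryptate immunoassay, 1 h incubation.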
# [18] = target: Thyrotropin receptor (Homo sapiens) (UniProt P16473); assay: qHTS assay to identify small molecule antagonists of the thyroid stimulating hormone receptor (TSHR) signaling pathway (AID 1259385; calls by dose curve; also: nearly all actives have a fitted effect of over 20% in size; also: potency is read from the fitted curve at half-maximal effect)
# Procedure, shortened: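 Antagonist mode: compound-treated TSHR-expressing HEK293 cells were stimulated with 1.5 ng/mL TSH (final) in presence of Ro20-1724 for 30 min at RT. HTRF cAMP detection after 1 h; each compound tested at 15 concentrations, triplicate.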
# [19] = qHTS assay to identify small molecule HDAC inhibitors (AID 1259364); also: top concentration of the series differs between compounds; nearly all actives have a fitted effect of over 45% in size
# Procedure, shortened: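 Luminescence from a cell-permeant luminogenic class I/II HDAC substrate reports endogenous deacetylase activity in intact HCT-116 cells treated with compounds for 2 h.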
# [20] = qHTS assay to identify small molecule antagonists of the sonic hedgehog signaling (Shh) pathway - cell viability counter screen (AID 1259367); also: nearly all actives have a fitted effect of over 55% in size; also: potency is read from the fitted curve at half-maximal effect
# Procedure, shortened: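 Using CellTiter-Fluor, viability of Gli1-Luc reporter 3T3 cells is read by fluorescence in the wells used for the Shh luciferase assay. Treatment lasts 23 hr with conditioned medium, then reagent 1 hr at 37C.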
# Androgen receptor (Homo sapiens), sequence (P10275 whole entry, looked up): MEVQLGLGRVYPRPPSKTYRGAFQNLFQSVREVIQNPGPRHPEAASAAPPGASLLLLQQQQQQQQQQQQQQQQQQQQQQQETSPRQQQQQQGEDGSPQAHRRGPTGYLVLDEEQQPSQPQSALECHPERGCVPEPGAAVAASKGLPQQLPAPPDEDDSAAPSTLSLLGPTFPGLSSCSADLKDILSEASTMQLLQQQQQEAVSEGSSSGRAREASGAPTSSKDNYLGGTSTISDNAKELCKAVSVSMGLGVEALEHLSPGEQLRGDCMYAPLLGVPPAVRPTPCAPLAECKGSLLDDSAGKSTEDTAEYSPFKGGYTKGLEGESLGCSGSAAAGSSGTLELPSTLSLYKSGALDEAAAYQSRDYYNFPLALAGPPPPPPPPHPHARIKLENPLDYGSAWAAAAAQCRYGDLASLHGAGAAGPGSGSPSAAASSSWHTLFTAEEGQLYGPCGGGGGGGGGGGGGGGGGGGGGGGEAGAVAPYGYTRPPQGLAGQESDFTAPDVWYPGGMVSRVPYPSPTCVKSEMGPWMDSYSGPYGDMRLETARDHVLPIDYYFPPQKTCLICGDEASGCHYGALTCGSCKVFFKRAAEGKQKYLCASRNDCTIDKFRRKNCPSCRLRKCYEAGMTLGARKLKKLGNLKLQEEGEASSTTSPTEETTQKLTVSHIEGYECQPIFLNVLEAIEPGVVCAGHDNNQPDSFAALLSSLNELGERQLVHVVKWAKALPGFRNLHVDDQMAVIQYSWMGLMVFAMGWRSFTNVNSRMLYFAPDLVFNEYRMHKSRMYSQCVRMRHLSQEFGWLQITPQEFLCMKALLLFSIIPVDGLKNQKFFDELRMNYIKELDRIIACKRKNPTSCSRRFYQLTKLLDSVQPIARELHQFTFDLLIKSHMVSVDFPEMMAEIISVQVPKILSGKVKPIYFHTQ
# Thyrotropin receptor (Homo sapiens), sequence (P16473 whole entry, looked up): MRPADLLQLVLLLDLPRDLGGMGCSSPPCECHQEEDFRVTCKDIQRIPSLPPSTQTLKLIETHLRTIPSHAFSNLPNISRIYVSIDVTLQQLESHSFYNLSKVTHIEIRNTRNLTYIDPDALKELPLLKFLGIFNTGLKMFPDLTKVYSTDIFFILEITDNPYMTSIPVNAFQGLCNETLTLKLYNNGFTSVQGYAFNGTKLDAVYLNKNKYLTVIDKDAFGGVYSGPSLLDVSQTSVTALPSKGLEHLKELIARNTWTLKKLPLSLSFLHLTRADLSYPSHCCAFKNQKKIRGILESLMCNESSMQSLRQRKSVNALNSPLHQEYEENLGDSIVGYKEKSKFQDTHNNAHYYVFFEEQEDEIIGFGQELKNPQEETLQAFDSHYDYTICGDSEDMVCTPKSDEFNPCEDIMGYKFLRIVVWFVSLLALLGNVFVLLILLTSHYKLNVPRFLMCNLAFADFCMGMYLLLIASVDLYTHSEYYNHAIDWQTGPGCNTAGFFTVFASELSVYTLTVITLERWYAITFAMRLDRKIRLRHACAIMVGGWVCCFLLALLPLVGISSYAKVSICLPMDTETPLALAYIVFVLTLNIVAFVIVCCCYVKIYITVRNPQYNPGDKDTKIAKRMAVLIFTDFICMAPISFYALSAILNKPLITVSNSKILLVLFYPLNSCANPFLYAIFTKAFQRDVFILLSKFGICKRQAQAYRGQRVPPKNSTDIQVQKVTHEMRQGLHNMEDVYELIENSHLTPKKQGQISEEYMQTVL
# Estrogen receptor beta (Homo sapiens), sequence (Q92731 whole entry, looked up): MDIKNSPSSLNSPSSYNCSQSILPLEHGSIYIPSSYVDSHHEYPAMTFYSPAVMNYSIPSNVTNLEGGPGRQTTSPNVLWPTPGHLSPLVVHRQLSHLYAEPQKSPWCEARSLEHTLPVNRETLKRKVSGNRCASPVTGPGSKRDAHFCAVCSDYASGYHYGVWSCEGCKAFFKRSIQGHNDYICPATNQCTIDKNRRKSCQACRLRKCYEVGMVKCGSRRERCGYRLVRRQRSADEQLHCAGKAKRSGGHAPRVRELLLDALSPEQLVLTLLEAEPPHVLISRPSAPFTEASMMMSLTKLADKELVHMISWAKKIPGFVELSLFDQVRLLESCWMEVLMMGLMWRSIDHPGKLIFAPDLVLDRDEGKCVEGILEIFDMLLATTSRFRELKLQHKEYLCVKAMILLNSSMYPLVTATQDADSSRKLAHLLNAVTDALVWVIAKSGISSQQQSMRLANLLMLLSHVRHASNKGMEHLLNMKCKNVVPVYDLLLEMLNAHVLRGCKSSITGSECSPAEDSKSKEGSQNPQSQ
# Estrogen receptor (Homo sapiens), sequence (P03372 whole entry, looked up): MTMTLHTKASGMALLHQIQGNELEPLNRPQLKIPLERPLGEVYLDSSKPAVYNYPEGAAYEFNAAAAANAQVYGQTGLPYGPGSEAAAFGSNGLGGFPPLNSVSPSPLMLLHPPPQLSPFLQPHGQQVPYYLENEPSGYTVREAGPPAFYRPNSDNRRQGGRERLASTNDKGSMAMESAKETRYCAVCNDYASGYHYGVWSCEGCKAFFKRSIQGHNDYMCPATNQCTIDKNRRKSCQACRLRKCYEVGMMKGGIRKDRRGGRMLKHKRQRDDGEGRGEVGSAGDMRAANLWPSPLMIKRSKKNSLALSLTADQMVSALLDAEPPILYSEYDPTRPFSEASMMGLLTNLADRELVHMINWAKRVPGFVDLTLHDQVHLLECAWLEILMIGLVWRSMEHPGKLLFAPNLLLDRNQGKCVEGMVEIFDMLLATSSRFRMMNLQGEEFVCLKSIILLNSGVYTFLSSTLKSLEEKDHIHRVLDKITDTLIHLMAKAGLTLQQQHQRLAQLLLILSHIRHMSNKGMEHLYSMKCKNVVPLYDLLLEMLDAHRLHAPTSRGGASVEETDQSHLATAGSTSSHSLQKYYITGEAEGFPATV
smiles,measurement,setting,value
CCN1C(=O)c2ccccc2C1Nc1ccc(OCCN2CCCCC2)cc1 (stereo not given),Potency,[1],inactive
same,Potency,[2],inactive
same,Potency,[3],inactive
same,Potency,[4],inactive
same,PLD induction,[5],0.829% [at 7.66 µM]
same,Potency,[6],inactive
same,Potency,[7],inactive
same,Potency,[8],inactive
same,Potency,[9],13.3 µM (active)
same,Potency,[10],inactive
same,Potency,[11],inactive
same,Potency,[12],inactive
same,Potency,[13],inactive
same,outcome,[14],inactive
same,Potency,[15],inactive
same,Potency,[16],inactive
same,outcome,[17],inactive
same,Potency,[18],inactive
CN(C)CCN1CCN(c2cccc(Cl)c2)C1=O,Potency,[1],inactive
same,Potency,[2],inactive
same,Potency,[3],inactive
same,Potency,[4],inactive
same,Potency,[19],inactive
same,Potency,[6],inactive
same,Potency,[7],inactive
same,Potency,[8],inactive
same,Potency,[9],inactive
same,Potency,[10],inactive
same,Potency,[11],inactive
same,Potency,[12],inactive
same,Potency,[15],inactive
same,Potency,[16],inactive
same,outcome,[17],inactive
same,Potency,[18],inactive
Cc1c(F)c(N2CCNC(C)C2)cc2c1c(=O)c(C(=O)O)cn2C1CC1 (stereo not given),Potency,[1],inactive
same,Potency,[2],inactive
same,Potency,[4],inactive
same,Potency,[5],inactive
same,Potency,[19],inactive
same,Potency,[6],inactive
same,Potency,[7],inactive
same,Potency,[20],inactive
same,Potency,[8],inactive
same,Potency,[9],inactive
same,Potency,[12],inactive
same,Potency,[13],inactive
same,Potency,[15],inactive
same,Potency,[16],inactive
same,outcome,[17],inactive
same,Potency,[18],inactive
CCCCC(CC)CN1CN(CC(CC)CCCC)CC(C)(N)C1 (stereo not given),Potency,[1],inactive
same,Potency,[2],26.6 µM (active)
same,Potency,[3],26.6 µM (active)
same,Potency,[4],inactive
same,Potency,[5],inactive
same,Potency,[6],inactive
same,Potency,[20],inactive
same,Potency,[8],inactive
same,Potency,[9],inactive
same,Potency,[10],inactive
same,Potency,[11],inactive
same,Potency,[12],21.1 µM (active)
same,Potency,[15],inactive
same,Potency,[16],inactive
same,outcome,[17],inactive
same,Potency,[18],21.1 µM (active)
Cc1c(N)cccc1C(F)(F)F,Potency,[1],inactive
same,Potency,[2],inactive
same,Potency,[3],inactive
same,Potency,[6],inactive
same,Potency,[7],inactive
same,Potency,[20],inactive
same,Potency,[8],inactive
same,Potency,[9],inactive
same,Potency,[12],inactive
same,Potency,[13],inactive
same,Potency,[15],inactive
same,outcome,[17],inactive
same,Potency,[18],inactive
COC(=O)Nc1nc2ccc(C(=O)c3ccccc3)cc2[nH]1,Potency,[1],inactive
same,Potency,[2],inactive
same,Potency,[3],inactive
same,Potency,[4],inactive
same,Potency,[6],inactive
same,Potency,[7],inactive
same,Potency,[20],3.35 µM (active)
same,Potency,[8],inactive
same,Potency,[13],inactive
same,outcome,[14],inactive
same,Potency,[15],inactive
same,Potency,[16],inactive
same,outcome,[17],inactive
CC(C)OC(=O)C(O)(CC(=O)O)CC(=O)O,Potency,[1],inactive
same,Potency,[2],inactive
same,Potency,[3],inactive
same,Potency,[4],inactive
same,Potency,[19],inactive
same,Potency,[6],inactive
same,Potency,[7],inactive
same,Potency,[20],inactive
same,Potency,[8],inactive
same,Potency,[9],inactive
same,Potency,[10],inactive
same,Potency,[11],inactive
same,Potency,[12],inactive
same,Potency,[13],inactive
same,Potency,[15],inactive
same,Potency,[16],inactive
same,outcome,[17],inactive
same,Potency,[18],inactive
